In ChEMBL document CHEMBL3433997, “St. Jude Leishmania screening dataset” (2016):

target: Solute carrier family 2, facilitated glucose transporter member 1 (Homo sapiens) (UniProt P11166); assay: ST_JUDE_LEISH: Cytotoxicity at 2uM final concentration against transgenic Leishmania Mexicana promastigotes LmGLUT1 that are glucose transport deficient and complemented with the human glucose transporter GLUT1. Activity is measured by DNA content using SYBR green in vitro; assay type: functional
Sequence (P11166 whole entry): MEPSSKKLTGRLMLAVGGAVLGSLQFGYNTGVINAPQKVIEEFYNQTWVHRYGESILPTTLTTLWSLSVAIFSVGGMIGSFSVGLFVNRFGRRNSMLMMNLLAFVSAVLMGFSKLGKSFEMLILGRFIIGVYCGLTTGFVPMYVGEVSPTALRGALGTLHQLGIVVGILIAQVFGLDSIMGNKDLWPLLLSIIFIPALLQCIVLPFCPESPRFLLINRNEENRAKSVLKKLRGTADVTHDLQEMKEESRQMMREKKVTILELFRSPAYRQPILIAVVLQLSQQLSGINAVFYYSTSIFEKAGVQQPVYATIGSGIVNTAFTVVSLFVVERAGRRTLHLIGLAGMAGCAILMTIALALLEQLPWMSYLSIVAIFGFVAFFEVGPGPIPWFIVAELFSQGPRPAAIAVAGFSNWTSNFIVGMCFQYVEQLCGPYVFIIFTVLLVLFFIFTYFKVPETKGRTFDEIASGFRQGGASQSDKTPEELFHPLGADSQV

Row | Structure (SMILES) | inhibition [%]
1 | Cc1ccc(CN2CCCN(Cc3cccc(NC(=O)c4ccc(Cl)c(Cl)c4)c3)CC2)cc1 | -1.13
2 | O=C(NC1CC1)c1ccc2cc(C(=O)N3Cc4ccccc4C(c4ccccc4)C3)ccc2c1 (stereo not given) | 2.37
3 | O=C(Nc1ccc(Oc2ccccc2)cc1)N[C@@H](Cc1ccc(O)cc1)C(=O)NC1CCN(Cc2ccc(O)c([N+](=O)[O-])c2)C1 (stereo not given in full) | 2.19
4 | OC(COCc1ccc(-c2ccccc2)cc1)CN1CCCCC1 (stereo not given) | 2.72
5 | CC(C)c1ncc(-c2ccncc2)c(C2CCC(CNC(=O)c3ccncc3)CC2)n1 (stereo not given) | 3.67
6 | Nc1cccc(CNCc2ccc(-c3ccc(-c4nc5cc(C(F)(F)F)ccc5[nH]4)s3)cc2)c1 | 2.29
7 | Cc1ccccc1C1CCN(C2CCC(NC(=O)/C=C/c3cc(F)ccc3C(F)(F)F)CC2)CC1 (stereo not given) | 0.1
8 | O=[N+]([O-])c1nc(Br)n(Cc2ccc(Cl)cc2)n1 | 3.1
9 | Cc1ccc(NS(=O)(=O)c2cccs2)cc1-c1cccc(C(=O)Nc2ccc(F)cc2)c1 | 2
10 | Nc1nccc2ccc(-c3ccnc(NCc4cccnc4)n3)cc12 | 9.29
11 | O=C(/C=C/c1ccc(Cl)c(Cl)c1)NCCCCCN1CCCN(C(=O)Nc2ccc([N+](=O)[O-])cc2)CC1 | 1.18
12 | CCc1c(C)nc(-n2nc(C)cc2NC(=O)C2c3ccccc3Oc3ccccc32)[nH]c1=O | -0.64
13 | CN1CC[C@@H](Oc2cc(NC(=O)Nc3ccc(Cl)c(C(F)(F)F)c3)ccc2Cl)C1 | 0.88
14 | COc1ccc(-c2ccc(Nc3cccc(S(=O)(=O)CCN4CCC(CCN(C)C)CC4)c3)nc2)cn1 | -2.17
15 | CCCc1cc(=O)[nH]c(-n2nc(C)cc2NC(=O)C(CC)c2ccccc2)n1 (stereo not given) | 35
